Binding signal data for three sequences are collected here from article PMC11574364.

Assay in all cases: protein domain microarray probed with biotinylated miRNA; Domain array: 20 mM Tris-HCl pH 7.4, 200 mM KCl, 0.2 mM EDTA, 0.05% NP40, 2 ug/ul heparin, overnight 4 C. ORF array: PBS pH 7.0 with RNase inhibitor, 100 ng RNA; high values mean tight binding
Common to all, as to settings: ssRNA

Assay [1] has as its target T1, DAZL (Homo sapiens, UniProt Q92904).
T1 sequence: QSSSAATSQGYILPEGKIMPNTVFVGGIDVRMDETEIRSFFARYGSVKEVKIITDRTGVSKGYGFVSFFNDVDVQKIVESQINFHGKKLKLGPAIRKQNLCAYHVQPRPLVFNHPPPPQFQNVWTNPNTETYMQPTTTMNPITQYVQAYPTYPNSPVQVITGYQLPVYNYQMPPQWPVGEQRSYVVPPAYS

Assay [2] deals with T2, hnRNP-A0 (Homo sapiens, UniProt Q13151).
T2 sequence: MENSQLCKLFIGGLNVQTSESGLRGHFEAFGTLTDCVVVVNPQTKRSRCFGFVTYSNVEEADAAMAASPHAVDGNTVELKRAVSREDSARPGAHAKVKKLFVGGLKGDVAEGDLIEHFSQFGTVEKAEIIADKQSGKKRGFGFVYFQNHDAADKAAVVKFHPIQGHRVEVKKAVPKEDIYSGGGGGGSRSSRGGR

The target in assay [3] is T3, NeuN (Homo sapiens, UniProt A6NFN3).
T3 sequence: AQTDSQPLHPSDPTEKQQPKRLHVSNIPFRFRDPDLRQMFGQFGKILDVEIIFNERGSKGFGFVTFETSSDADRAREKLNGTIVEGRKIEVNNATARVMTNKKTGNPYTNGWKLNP

Assay [4] addresses T4, CPEB4 (Homo sapiens, UniProt Q17RY0).
T4 sequence: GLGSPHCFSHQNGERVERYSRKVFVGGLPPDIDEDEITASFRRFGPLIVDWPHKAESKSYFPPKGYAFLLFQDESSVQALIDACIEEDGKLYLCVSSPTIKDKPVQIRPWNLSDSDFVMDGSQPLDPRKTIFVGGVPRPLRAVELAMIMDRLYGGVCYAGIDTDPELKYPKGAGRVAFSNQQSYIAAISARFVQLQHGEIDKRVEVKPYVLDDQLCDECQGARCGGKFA

The target in assay [5] is CELF5(3) (Homo sapiens, UniProt Q8N6W0).
Chain of CELF5(3) (Q8N6W0 376-485): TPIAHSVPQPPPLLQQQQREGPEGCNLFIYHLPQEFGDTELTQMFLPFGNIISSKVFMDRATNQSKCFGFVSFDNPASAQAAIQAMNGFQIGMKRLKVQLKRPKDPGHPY
The target of assay [6] is CPEB1 (Homo sapiens, UniProt Q9BZB8).
Chain of CPEB1 (Q9BZB8 290-531): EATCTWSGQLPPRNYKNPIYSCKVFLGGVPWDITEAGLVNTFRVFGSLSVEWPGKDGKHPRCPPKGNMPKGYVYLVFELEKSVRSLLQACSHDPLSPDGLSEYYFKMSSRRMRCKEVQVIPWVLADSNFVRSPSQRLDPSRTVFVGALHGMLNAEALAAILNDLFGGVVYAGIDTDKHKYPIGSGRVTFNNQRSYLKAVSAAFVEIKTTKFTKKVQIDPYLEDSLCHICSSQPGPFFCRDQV
Assay [7] has as its target T5, MYEF2(3) (Homo sapiens, UniProt Q9P2K5).
T5 sequence: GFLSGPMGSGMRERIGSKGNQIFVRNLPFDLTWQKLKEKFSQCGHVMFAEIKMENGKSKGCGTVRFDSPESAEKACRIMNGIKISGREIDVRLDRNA

In assay [8] the target is T6, CstF-64T (Homo sapiens, UniProt Q9H0L4).
T6 sequence: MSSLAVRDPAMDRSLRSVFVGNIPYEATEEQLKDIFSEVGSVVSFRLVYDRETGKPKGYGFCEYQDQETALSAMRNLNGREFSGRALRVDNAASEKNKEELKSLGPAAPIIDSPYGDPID

The target of assay [9] is Musashi-1 (Homo sapiens, UniProt O43347).
Chain of Musashi-1 (O43347 1-203): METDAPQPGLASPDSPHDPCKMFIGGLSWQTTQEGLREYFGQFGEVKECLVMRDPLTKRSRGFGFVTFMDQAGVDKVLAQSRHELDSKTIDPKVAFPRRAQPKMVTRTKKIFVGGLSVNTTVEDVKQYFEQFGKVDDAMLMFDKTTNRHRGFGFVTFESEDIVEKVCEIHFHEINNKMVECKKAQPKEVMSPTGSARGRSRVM
Assay [10] deals with FIR (Homo sapiens, UniProt Q9UHX1).
Chain of FIR (Q9UHX1 110-559): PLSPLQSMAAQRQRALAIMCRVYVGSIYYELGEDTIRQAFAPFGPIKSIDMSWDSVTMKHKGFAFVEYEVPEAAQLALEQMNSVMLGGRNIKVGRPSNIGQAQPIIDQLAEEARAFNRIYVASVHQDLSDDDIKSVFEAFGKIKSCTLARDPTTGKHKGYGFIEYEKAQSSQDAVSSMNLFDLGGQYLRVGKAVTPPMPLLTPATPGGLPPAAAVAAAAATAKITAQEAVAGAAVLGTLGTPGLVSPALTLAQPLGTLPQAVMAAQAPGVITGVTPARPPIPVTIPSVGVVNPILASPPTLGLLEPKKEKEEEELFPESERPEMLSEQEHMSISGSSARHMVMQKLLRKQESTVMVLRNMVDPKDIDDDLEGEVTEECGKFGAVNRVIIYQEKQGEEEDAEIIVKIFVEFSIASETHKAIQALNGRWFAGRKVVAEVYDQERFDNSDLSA
For assay [11], the target named is HNRNPCP5 (Homo sapiens, UniProt B2RXH8).
Chain of HNRNPCP5 (B2RXH8 1-110): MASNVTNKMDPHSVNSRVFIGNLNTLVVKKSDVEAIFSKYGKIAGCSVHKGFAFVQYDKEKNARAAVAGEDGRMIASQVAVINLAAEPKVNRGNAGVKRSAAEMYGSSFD
Assay [12] concerns the target T7, hnRNP-F (Homo sapiens, UniProt P52597).
T7 sequence: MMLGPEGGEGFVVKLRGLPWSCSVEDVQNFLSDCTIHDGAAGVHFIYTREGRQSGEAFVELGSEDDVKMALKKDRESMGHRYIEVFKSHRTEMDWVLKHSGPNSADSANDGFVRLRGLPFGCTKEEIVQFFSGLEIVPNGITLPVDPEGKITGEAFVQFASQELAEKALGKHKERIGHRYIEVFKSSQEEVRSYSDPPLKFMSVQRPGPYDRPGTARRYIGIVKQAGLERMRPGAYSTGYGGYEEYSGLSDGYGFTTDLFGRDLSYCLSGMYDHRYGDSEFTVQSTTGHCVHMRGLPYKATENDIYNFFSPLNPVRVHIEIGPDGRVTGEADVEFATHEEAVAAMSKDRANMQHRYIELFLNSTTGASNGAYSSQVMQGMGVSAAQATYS

Assay [13] has as its target IGF2BP1 (Homo sapiens, UniProt Q9NZI8).
In assay [14] the target is T8, GRSF1 (Homo sapiens, UniProt Q12849).
T8 sequence: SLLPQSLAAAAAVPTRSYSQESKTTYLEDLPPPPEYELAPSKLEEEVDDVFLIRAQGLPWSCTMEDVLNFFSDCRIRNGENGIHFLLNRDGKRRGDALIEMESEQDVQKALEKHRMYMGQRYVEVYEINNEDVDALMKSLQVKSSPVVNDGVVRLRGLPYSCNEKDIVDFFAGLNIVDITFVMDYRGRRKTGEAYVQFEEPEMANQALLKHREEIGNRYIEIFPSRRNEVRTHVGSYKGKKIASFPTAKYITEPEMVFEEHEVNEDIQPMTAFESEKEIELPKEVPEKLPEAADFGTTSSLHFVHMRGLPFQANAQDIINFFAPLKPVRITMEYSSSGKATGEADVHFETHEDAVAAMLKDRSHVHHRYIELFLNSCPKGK

Assay [15] addresses hnRNP-I(3-4) (Homo sapiens, UniProt P26599).
For assay [16], the target named is T9, NOL8 (Homo sapiens, UniProt Q76FK4).
T9 sequence: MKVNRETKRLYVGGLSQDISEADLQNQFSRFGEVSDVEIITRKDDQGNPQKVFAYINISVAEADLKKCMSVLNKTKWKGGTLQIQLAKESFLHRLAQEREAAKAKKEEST

Assay [17] deals with T10, hnRNP-2H9 (Homo sapiens, UniProt P31942).
T10 sequence: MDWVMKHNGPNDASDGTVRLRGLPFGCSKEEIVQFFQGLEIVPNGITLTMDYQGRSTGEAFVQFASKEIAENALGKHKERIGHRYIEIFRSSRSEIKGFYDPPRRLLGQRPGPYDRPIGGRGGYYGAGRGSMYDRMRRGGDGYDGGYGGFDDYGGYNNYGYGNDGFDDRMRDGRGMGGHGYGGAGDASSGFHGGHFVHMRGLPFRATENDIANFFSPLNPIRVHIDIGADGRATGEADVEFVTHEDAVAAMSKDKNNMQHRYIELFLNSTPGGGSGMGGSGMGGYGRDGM

Assay [18] concerns the target T11, ENOX2 (Homo sapiens, UniProt Q16206).
T11 sequence: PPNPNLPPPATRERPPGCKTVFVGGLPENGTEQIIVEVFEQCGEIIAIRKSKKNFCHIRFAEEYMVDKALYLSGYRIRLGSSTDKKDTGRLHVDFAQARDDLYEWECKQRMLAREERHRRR

In assay [19] the target is T12, TAT-SF1 (Homo sapiens, UniProt O43719).
T12 sequence: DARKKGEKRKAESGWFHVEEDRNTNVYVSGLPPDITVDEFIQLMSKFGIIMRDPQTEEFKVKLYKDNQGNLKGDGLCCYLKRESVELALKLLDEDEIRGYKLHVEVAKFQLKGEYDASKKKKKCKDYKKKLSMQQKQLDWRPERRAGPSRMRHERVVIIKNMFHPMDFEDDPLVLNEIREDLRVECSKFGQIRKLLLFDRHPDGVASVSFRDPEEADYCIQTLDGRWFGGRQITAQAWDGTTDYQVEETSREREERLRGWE

Assay [20] has as its target T13, AKAP1 (Homo sapiens, UniProt Q92667).
T13 sequence: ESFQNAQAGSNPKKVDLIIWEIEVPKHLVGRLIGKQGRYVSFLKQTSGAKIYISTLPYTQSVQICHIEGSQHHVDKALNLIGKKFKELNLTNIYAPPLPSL

Chain of hnRNP-I(3-4) (P26599 346-557): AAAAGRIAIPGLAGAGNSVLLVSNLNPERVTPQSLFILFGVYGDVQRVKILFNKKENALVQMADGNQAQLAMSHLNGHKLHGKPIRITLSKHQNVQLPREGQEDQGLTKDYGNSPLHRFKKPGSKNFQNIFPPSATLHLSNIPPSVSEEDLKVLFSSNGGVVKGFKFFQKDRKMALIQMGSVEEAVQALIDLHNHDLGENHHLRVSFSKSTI
Chain of IGF2BP1 (Q9NZI8 1-176): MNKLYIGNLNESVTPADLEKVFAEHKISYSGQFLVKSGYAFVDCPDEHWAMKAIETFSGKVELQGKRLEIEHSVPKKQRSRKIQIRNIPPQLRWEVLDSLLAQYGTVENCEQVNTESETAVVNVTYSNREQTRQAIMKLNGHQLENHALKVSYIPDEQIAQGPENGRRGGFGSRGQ

As to UAGCUUAUCAGACUGAUGUUGA, the binding signal in [1] is 238 ± 9.04 fluorescence intensity; in assay [2] it was 153 ± 38.7 fluorescence intensity; in [3], 1430 ± 113 fluorescence intensity; in assay [4], 52.4 ± 15.6 fluorescence intensity; in [5], 118 ± 40.8 fluorescence intensity; in assay [6], 37.9 ± 2.09 fluorescence intensity. The binding signal in assay [7] is 39.3 ± 2.37 fluorescence intensity; in [8] it was 109 ± 3.13 fluorescence intensity; in [9] it was 156 ± 11 fluorescence intensity; in [10] it was 1240 ± 132 fluorescence intensity; in assay [11] it was 23.4 ± 0.714 fluorescence intensity; in [12], 25.7 ± 1.8 fluorescence intensity. For the same sequence, the binding signal in assay [13] turned out to be 23 ± 0.714 fluorescence intensity; in assay [14], 39.7 ± 8.15 fluorescence intensity; in assay [15], 230 ± 15.3 fluorescence intensity.

As to UGAGGUAGUAGGUUGUGUGGUU, the binding signal amounted to 433 ± 5.39 fluorescence intensity in assay [1]; 66.3 ± 9.47 fluorescence intensity in assay [16]; 2115 ± 15 fluorescence intensity in [2]; 1967 ± 2.72 fluorescence intensity in [3]; 443 ± 62 fluorescence intensity in [17]; 290 ± 49.8 fluorescence intensity in [4]. Besides, the binding signal in assay [5] came out at 1040 ± 35.6 fluorescence intensity; in assay [6], 462.1 ± 2.31 fluorescence intensity; in assay [7], 635 ± 16.7 fluorescence intensity; in [8], 1870 ± 24.6 fluorescence intensity; in assay [9], 1830 ± 23.3 fluorescence intensity; in assay [10] it was 1610 ± 121 fluorescence intensity. Moreover, the binding signal turned out to be 93.8 ± 2.53 fluorescence intensity in assay [11]; 1210 ± 41.5 fluorescence intensity in assay [12]; 47.9 ± 7.33 fluorescence intensity in assay [13]; 2120 ± 63.5 fluorescence intensity in [14]; 945.75 ± 0.764 fluorescence intensity in [15]; 118 ± 1.51 fluorescence intensity in assay [18]. Further, the binding signal in [19] was 184.1 ± 0.318 fluorescence intensity; in assay [20], 202 ± 12.1 fluorescence intensity.

For UGAGGUAGUAGGUUGUAUAGUU, the binding signal in [1] worked out at 94.2 ± 11 fluorescence intensity; in assay [16], 20.3 ± 2.97 fluorescence intensity; in [2] it was 1310 ± 111 fluorescence intensity; in assay [3], 866 ± 44.2 fluorescence intensity; in assay [17] it was 151 ± 11.1 fluorescence intensity; in assay [4], 82.4 ± 7.2 fluorescence intensity. Moreover, the binding signal in [5] stood at 450 ± 137 fluorescence intensity; in [6] it was 110 ± 9.17 fluorescence intensity; in [7], 190.1 ± 1.74 fluorescence intensity; in [8], 387 ± 8.85 fluorescence intensity; in assay [9], 1480 ± 17 fluorescence intensity; in [10] it was 717 ± 15 fluorescence intensity. In addition, the binding signal was 24.6 ± 1.06 fluorescence intensity in [11]; 624 ± 22.5 fluorescence intensity in [12]; 26.3 ± 0.771 fluorescence intensity in [13]; 1790 ± 23.3 fluorescence intensity in [14]; 323 ± 28.7 fluorescence intensity in [15]; 20.7 ± 2.55 fluorescence intensity in [18]. Moreover, in [19], the binding signal amounted to 33.2 ± 1.48 fluorescence intensity.
